RE007 growth inh = less growth of the S. pombe RE007 Vpr strain. S. pombe RE007 Vpr strain, BacTiter-Glo ATP luminescence, 24 h. Potency, µM (doses to about 92.2 µM), without a hit: top-dose activity change, negative = less growth, hits mostly inhibitors. 360,000 compounds, 0.21% hits; active = well fitted falling curve with a large enough effect; inconclusive = small, poorly fitted or top-dose-only effect; inactive = no such curve, though single readings can be large or run the other way; note: potency is the fitted concentration of half-maximal effect; % is set by controls: 0 for no effect and ±100 for the full control effect; nearly all actives have a fitted effect of over 50% in size
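Fission yeast strain RE007, carrying one chromosomally integrated HIV-1 vpr copy, was seeded at OD 0.01 in PMG+AL medium with 23 nL pinned compound. After 24 h at 30 °C and 99% humidity, viability was read by BacTiter-Glo luminescence.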
TbPYK inhibitor = blocks Trypanosoma brucei pyruvate kinase; TbPYK enzyme, Kinase-Glo Plus ATP luminescence, 45 min; Potency, µM (highest dose often 76.8 µM), for inactives: top-dose activity, negative = inhibition, most hits filed as inhibitors; 410,000 compounds, 0.12% hits; note: potency is the fitted concentration of half-maximal effect; % is set by controls: 0 for no effect and ±100 for the full control effect; nearly all actives have a fitted effect of over 50% in size
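ADP (130 uM final) triggers the TbPYK reaction after compound addition; incubation is 45 min at room temperature. Kinase-Glo Plus is then added and luminescence imaged. Normalized data are fitted to concentration-effect curves.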
LmPK inh = blocks Leishmania mexicana pyruvate kinase activity. 290,000 compounds, 0.37% hits. Potency, µM (titrated, usually from 57.5 µM), for the others: at the top dose activity change, negative = inhibition, most hits filed as inhibitors. purified LmPK, Kinase-Glo ATP luminescence, 1 h. AID 1721. Q27686; note: potency is the fitted concentration of half-maximal effect; % is set by controls: 0 for no effect and ±100 for the full control effect
Target sequence (Q27686 whole entry, looked up): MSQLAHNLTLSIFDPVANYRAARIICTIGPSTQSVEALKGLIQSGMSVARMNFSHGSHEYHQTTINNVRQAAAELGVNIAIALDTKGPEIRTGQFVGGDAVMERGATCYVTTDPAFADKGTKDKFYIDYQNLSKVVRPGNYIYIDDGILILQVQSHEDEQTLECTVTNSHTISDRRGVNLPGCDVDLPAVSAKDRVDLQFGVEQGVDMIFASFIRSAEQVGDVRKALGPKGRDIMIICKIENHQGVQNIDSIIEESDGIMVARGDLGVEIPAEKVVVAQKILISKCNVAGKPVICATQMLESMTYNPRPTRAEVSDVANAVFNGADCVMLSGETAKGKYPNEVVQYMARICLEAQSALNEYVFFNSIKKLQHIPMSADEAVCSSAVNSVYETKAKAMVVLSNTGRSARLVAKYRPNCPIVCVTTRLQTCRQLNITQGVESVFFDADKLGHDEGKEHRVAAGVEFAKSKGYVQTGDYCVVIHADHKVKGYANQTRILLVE
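Purified LmPK (0.1 nM) with 0.5 mM PEP and 0.1 mM ADP in imidazole buffer pH 7.2 with MgCl2/KCl, 1 h at room temperature. ATP formed was read by luciferase luminescence and normalized to no-enzyme and uninhibited controls.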
AMA1-RON2 inh = disrupts binding of P. falciparum AMA1 to RON2. AlphaScreen AMA1-biotinylated RON2 peptide binding. Potency, µM (doses to about 58.2 µM), inactives show at the top dose activity change, negative = inhibition, hits mostly inhibitors. 360,000 compounds, 0.2% hits. AID 720542;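 note: potency is the fitted concentration of half-maximal effect; 0% = vehicle wells and -100% = peptide control; nearly all actives have a fitted effect of over 45% in size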
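AMA1 (3D7) with his tag at 25 nM final met compounds first, then biotinylated RON2 peptide at 25 nM; detection used donor plus acceptor beads, 10 µg/mL apiece, read by AlphaScreen after 30 min at room temperature.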
Sm TGR block = blocks Schistosoma mansoni thioredoxin glutathione reductase; Q962Y6; purified TGR, DTNB reduction, TNB absorbance 405 nm; Potency, µM (top dose mostly 114 µM), without a hit: at the highest dose activity change, negative = inhibition, most hits filed as inhibitors; 360,000 compounds, 3% hits; note: potency is the fitted concentration of half-maximal effect; % is set by controls: 0 for no effect and ±100 for the full control effect; nearly all actives have a fitted effect of over 60% in size
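Kinetic colorimetric format: TGR-catalysed, NADPH-driven DTNB reduction monitored via TNB absorbance. Enzyme dispensed at 20 nM; compound exposure 15 min at room temperature before reaction start.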
LmPK inh confirm = Blocks LmPK activity, confirmation assay; Potency, µM (top dose mostly 57.5 µM), inactives show at the top dose activity change, negative = inhibition, actives largely listed as inhibitors; purified LmPK, Kinase-Glo ATP luminescence, 1 h; 150 compounds, 40% hits; shares compounds with LmPK inh; AID 2559;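 active = compounds giving a full or partial concentration-response curve, as inhibitors or activators; inconclusive = weak, top-dose-only or unclear curve responses; inactive = no response at any tested dose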
* hit, by the source's call; [ ] = another dose, or the depositor's remark. Compounds with a hit are over-represented: about 3.2% of the library has one in this group of screens. Unless noted, calls come from the whole dose curve; as a rule, active = well fitted curve in the direction sought with a large enough effect; inconclusive = small, poorly fitted or top-dose-only effect, or another doubt; inactive = no such curve, though single readings can be large; an effect the other way counts as inactive or inconclusive.

Results for CC(CSC(=O)c1ccccc1)C(=O)N1CC(Sc2ccccc2)CC1C(=O)O (centres undefined) ?
TbPYK inhibitor: 0%

How did Cn1c(-c2ccc(Br)cc2)cnc1NCc1cccnc1 do in these assays?
RE007 growth inh: -4%; TbPYK inhibitor: 5%; LmPK inh: -3%; AMA1-RON2 inh: inconclusive; Sm TGR block: 3%; LmPK inh confirm: 4%

How did Cc1occc1C(=O)O/N=C(\N)c1ccccc1 do in these assays?
RE007 growth inh: inconclusive; TbPYK inhibitor: inconclusive; LmPK inh: 3.5µM*; AMA1-RON2 inh: -3%; Sm TGR block: -3%; LmPK inh confirm: 10µM*

Results for Cc1ccc(-c2nnc(N(C)C(=O)c3cccnc3)s2)cc1 ?
RE007 growth inh: -3%; TbPYK inhibitor: -3%; LmPK inh: -1%; AMA1-RON2 inh: 15%; Sm TGR block: 10%; LmPK inh confirm: -5%

What do the screens show for `Cc1ccccc1-c1nc(CN2CCC(C(=O)NC(C)C)CC2)c(C)o1`?
TbPYK inhibitor: 1%; Sm TGR block: 1%

Results for COC(=O)CC1c2ccccc2C(Cc2ccc3c(c2)OCO3)=C(C)N1C(=O)OC (centres undefined) ?
LmPK inh: 0%[11.5 µM]

What do the screens show for `O=c1c2ccccc2cnn1-c1nc2ccccc2[nH]1`?
RE007 growth inh: inconclusive; TbPYK inhibitor: 13µM*; LmPK inh: 2.2µM*; AMA1-RON2 inh: 9%; Sm TGR block: -9%; LmPK inh confirm: 3.3µM*

How did CN1CCN(C(=O)Cn2c(-c3cccs3)cc3ccccc32)CC1 do in these assays?
TbPYK inhibitor: 4%; Sm TGR block: 7%

What do the screens show for `CC(=O)c1cc(C#N)c(Oc2ccc(F)cc2)nc1C`?
RE007 growth inh: -13%; TbPYK inhibitor: -3%; LmPK inh: 4%; AMA1-RON2 inh: -6%; Sm TGR block: 3%; LmPK inh confirm: 4%

Results for Nc1ncnc2c1ncn2[C@@H]1O[C@H](COP(=O)(O)O)[C@@H](O)[C@H]1O ?
RE007 growth inh: inconclusive; TbPYK inhibitor: inconclusive; LmPK inh: 10µM*; AMA1-RON2 inh: 6%; Sm TGR block: -25%; LmPK inh confirm: 6.5µM*

What do the screens show for `Cc1cc(C)c2oc(C(=O)Nc3c(C(=O)c4ccccc4)oc4ccccc34)cc(=O)c2c1`?
TbPYK inhibitor: 4%; Sm TGR block: 2%

How did CC1OC23CCCCC2C(C#N)(C(=N)O3)C1(C#N)C#N (centres undefined) do in these assays?
RE007 growth inh: 12%; TbPYK inhibitor: -1%; LmPK inh: -6%; AMA1-RON2 inh: -4%; Sm TGR block: inconclusive

How did COC(=O)CSC1=NS(=O)(=O)c2ccccc21 do in these assays?
RE007 growth inh: -17%; TbPYK inhibitor: 22µM*; LmPK inh: 5µM*; AMA1-RON2 inh: -9%; Sm TGR block: 2.5µM*; LmPK inh confirm: inconclusive

Results for O=C(CSc1ccccc1)NCc1ccc2c(c1)CCN2C(=O)c1ccc(Cl)cc1 ?
TbPYK inhibitor: 0%; Sm TGR block: 0%

Results for CCN(CC)C(=O)Cn1c(SCCOc2ccc(Cl)cc2)nc2ccccc21 ?
TbPYK inhibitor: 2%; Sm TGR block: 0%

How did CN(Cc1ccon1)Cc1cn(C)nc1-c1cccc(Cl)c1 do in these assays?
RE007 growth inh: -22%; TbPYK inhibitor: 3%; LmPK inh: 13µM*; AMA1-RON2 inh: -16%; Sm TGR block: 12%; LmPK inh confirm: -7%

How did Fc1ccc(-c2nc3n(n2)Cc2ccccc2-3)cc1 do in these assays?
RE007 growth inh: inconclusive; TbPYK inhibitor: -11%; LmPK inh: 3.5µM*; AMA1-RON2 inh: -8%; Sm TGR block: 0%; LmPK inh confirm: inconclusive

What do the screens show for `COc1ccc(NC(=O)C2C3C=CC(C3)C2C(=O)NCc2ccco2)c(OC)c1` (centres undefined)?
RE007 growth inh: 0%; TbPYK inhibitor: -1%; LmPK inh: 6%; AMA1-RON2 inh: 3%; Sm TGR block: -22%

Results for CCc1n[nH]c(=S)n1/N=C/c1ccc2c(c1)OCO2 ?
RE007 growth inh: -1%; TbPYK inhibitor: inconclusive; LmPK inh: -14%; AMA1-RON2 inh: 37%; Sm TGR block: 12%; LmPK inh confirm: -1%

How did Cc1cc(C)c2cc(C#N)c(NCCOC(=O)c3ccccc3C)nc2c1 do in these assays?
RE007 growth inh: -6%; TbPYK inhibitor: 4%; LmPK inh: 0%; AMA1-RON2 inh: 58%; Sm TGR block: -2%; LmPK inh confirm: 2%

What do the screens show for `COc1cccc(Cn2c(=O)c(-c3ccc(F)c(F)c3)nc3cncnc32)c1`?
TbPYK inhibitor: -3%

Screening data: PubChem BioAssay, National Center for Advancing Translational Sciences (NCATS)
